Data on 21 molecules can be found in PubChem BioAssay (NCATS).

Several values for one entry are separate records, joined by “and”; a condition that tells them apart may be missing. Equal values may be shown once. Results filed as inconclusive are left out. Unmarked numbers belong to inactive results. Activity calls are given as the source filed them. Calls follow the shape of the dose curve; as a rule, active = well fitted inhibition curve with a large enough effect; inconclusive = small, poorly fitted or top-dose-only effect; inactive = flat fitted curve, though single readings scatter.

In one test the test system is JCK. Briefly: qHTS profiling for inhibitors of Plasmodium falciparum proliferation (AID 504749). Also: potency is read from the fitted curve at half-maximal effect. The conditions noted are these: P. falciparum in erythrocytes, SYBR Green DNA, 72 h; series mostly up to 28.7 µM. Put shortly: (§1)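 In a 72 h erythrocytic culture (37 C, humidified, 5% CO2) at 2.5% hematocrit and 0.3% starting parasitemia, compounds were tested; SYBR Green I in detergent lysis buffer stained parasite DNA overnight.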

The test system of another test is N140. The description is as above. The conditions noted are these: P. falciparum in erythrocytes, SYBR Green DNA, 72 h; series mostly up to 28.7 µM. Put shortly: as §1
The next test concerns PAD. The test is described as above. The conditions noted are these: P. falciparum in erythrocytes, SYBR Green DNA, 72 h; series mostly up to 28.7 µM. Put shortly:
as §1

Another test relates to PC15. The description is as above. The conditions noted are these: P. falciparum in erythrocytes, SYBR Green DNA, 72 h; series mostly up to 28.7 µM. An outline of the steps: as §1
Another test relates to PC26. The test is described as above. The conditions noted are these: P. falciparum in erythrocytes, SYBR Green DNA, 72 h; series mostly up to 28.7 µM. Put shortly:
as §1

The test system of another test is PC49. Described as above. The conditions noted are these: P. falciparum in erythrocytes, SYBR Green DNA, 72 h; series mostly up to 28.7 µM. An outline of the steps:
as §1

A further test has as its system SC27B. Described as above. The conditions noted are these: P. falciparum in erythrocytes, SYBR Green DNA, 72 h; series mostly up to 28.7 µM. An outline of the steps:
as §1

The subject of another test is TAB113. The description is as above. The conditions noted are these: P. falciparum in erythrocytes, SYBR Green DNA, 72 h; series mostly up to 28.7 µM. An outline of the steps:
as §1

A further test relates to W2. The test is described as above. The conditions noted are these: P. falciparum in erythrocytes, SYBR Green DNA, 72 h; series mostly up to 28.7 µM. An outline of the steps: as §1
Test [1] relates to CRL-7250. Briefly: Cytotoxic Profiling of Annotated Libraries Using Quantitative High-Throughput Screening (AID 1296008). Also: potency is read from the fitted curve at half-maximal effect. As to max response: % is scaled to controls: 0 for no effect and ±100 for the full control effect. The conditions noted are these: Five cell lines viability, CellTiter-Glo ATP luminescence, 48-72 h; max response: stronger effect = lower value. Put shortly:
(§2)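 Cytotoxicity was measured as CellTiter-Glo ATP luminescence, read after 10 min at room temperature. Compound treatment of the cells lasted 48 or 72 hr at 37 degrees Celsius in a qHTS format.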

Another test has as its system HaCat. The test is described as above. The conditions noted are these: Five cell lines viability, CellTiter-Glo ATP luminescence, 48-72 h; max response: stronger effect = lower value. Put shortly: as §2
The test system of another test is KB-3-1. Described as above. The conditions noted are these: Five cell lines viability, CellTiter-Glo ATP luminescence, 48-72 h; max response: stronger effect = lower value. An outline of the steps: as §2
In a further test the test system is NIH3T3. The description is as above. The conditions noted are these: Five cell lines viability, CellTiter-Glo ATP luminescence, 48-72 h; max response: stronger effect = lower value. An outline of the steps: as §2
Test [2] deals with CRL-7250. Briefly: qHTS assay to identify novel small-molecules to repurpose for Merkel cell carcinoma treatment (AID 1296009). The conditions noted are these: MCC and control cell lines, CellTiter-Glo viability, 72 h; series mostly up to 44.8 µM. An outline of the steps: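 Cell viability measured by CellTiter-Glo following 72 hr compound treatment at 37 degree celsius, with NPC and MIPE libraries tested in 8- and 11-point concentration series.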

The next test relates to ICS. Briefly: qHTS profiling for inhibitors of Plasmodium falciparum proliferation (AID 504749). Also: potency is read from the fitted curve at half-maximal effect. The conditions noted are these: P. falciparum in erythrocytes, SYBR Green DNA, 72 h; series mostly up to 28.7 µM. An outline of the steps: as §1
The next test concerns P93_24. Described as above. The conditions noted are these: P. falciparum in erythrocytes, SYBR Green DNA, 72 h; series mostly up to 28.7 µM. Put shortly: as §1
A further test concerns P94_40. The description is as above. The conditions noted are these: P. falciparum in erythrocytes, SYBR Green DNA, 72 h; series mostly up to 28.7 µM. An outline of the steps:
as §1

A further test relates to TAB109. Described as above. The conditions noted are these: P. falciparum in erythrocytes, SYBR Green DNA, 72 h; series mostly up to 28.7 µM. Put shortly: as §1
Another test relates to TAB165. The test is described as above. The conditions noted are these: P. falciparum in erythrocytes, SYBR Green DNA, 72 h; series mostly up to 28.7 µM. Put shortly:
as §1

Another test has as its system HEK293. Briefly: Cytotoxic Profiling of Annotated Libraries Using Quantitative High-Throughput Screening (AID 1296008). Also: potency is read from the fitted curve at half-maximal effect. As to max response: % is scaled to controls: 0 for no effect and ±100 for the full control effect. The conditions noted are these: Five cell lines viability, CellTiter-Glo ATP luminescence, 48-72 h; max response: stronger effect = lower value. An outline of the steps: as §2
Also: nearly all actives have a fitted effect of over 60% in size.

Turning to `CCN(CC)CCN1C(=O)CN=C(c2ccccc2F)c2cc(Cl)ccc21`, the Potency result with JCK, with N140, in the test with PAD, with PC15, with PC26 and in the test with PC49 was “inactive” throughout. Further, the Potency entry in the test on SC27B and in the test with TAB113 was “inactive” throughout. In addition, the Potency with W2 was 4.78 µM (active). Also, the results for the max response in the test with CRL-7250 [1], in the test with HaCat and with KB-3-1 were -7.13%, 0.85% and -5.99%, respectively. Further, in the test with NIH3T3, the molecule was called inactive.
For the molecule `CN1CCC[C@@H]1Cc1c[nH]c2ccc(CCS(=O)(=O)c3ccccc3)cc12`, in the test with CRL-7250 [2], the outcome was inactive.
As to `CCN(CC)CCOC(=O)C(O)(c1ccccc1)c1ccccc1`, the Potency result in the test on ICS, in the test on JCK, with N140, in the test with P93_24, with P94_40 and with PAD was “inactive” in each case. Also, the Potency result in the test with PC15, in the test with PC26, with PC49, in the test on SC27B, in the test on TAB109 and with TAB113 was “inactive” each time. Besides, the Potency result in the test with TAB165 is “inactive”. In addition, the max response with CRL-7250 [1] is -0.239%; in the test with HaCat, -11%; with KB-3-1 it was -1.34%. In addition, the result in the test with NIH3T3 was inactive.
`CC(=O)[C@H]1CC[C@H]2[C@@H]3CC[C@H]4C[C@H](O)CC[C@]4(C)[C@H]3C(=O)C[C@]12C`: the Potency result in the test on ICS, with JCK, in the test on N140, with P93_24, in the test on P94_40 and in the test on PAD was “inactive” each time. Moreover, the Potency result in the test with PC15, with PC26, with PC49, in the test on SC27B, in the test on TAB109 and in the test with TAB113 was “inactive” each time. Also, the Potency result in the test on TAB165 and in the test on W2 was “inactive” throughout. Further, the max response with CRL-7250 [1] was -2.84%; in the test on HaCat, 0.502%; in the test with KB-3-1, -4.21%. Further, the molecule was classed as inactive in the test with NIH3T3.
Turning to `O=NN(CCCl)C(=O)NC1CCCCC1`, the call in the test with CRL-7250 [2] was inactive.
With `COc1ccccc1N1CCNCC1`, the Potency result in the test on ICS, in the test on JCK, in the test with N140, with P93_24, with P94_40 and with PAD was “inactive” in each case. Besides, the Potency entry with PC15, in the test with PC26, in the test with PC49, with SC27B, in the test with TAB109 and with TAB113 was “inactive” in each case. In addition, the Potency result with TAB165 and in the test on W2 was “inactive” each time. Moreover, the result with HEK293 and with HaCat was inactive. Moreover, the figures for the max response in the test on KB-3-1 and in the test with NIH3T3 were -11% and -4.83%, respectively.
`Cc1cccc(Nc2ccncc2S(=O)(=O)NC(=O)NC(C)C)c1`: in the test on CRL-7250 [2], the molecule was classed as inactive.
As to `COC[C@@H](NC(C)=O)C(=O)NCc1ccccc1`, the outcome with HaCat was inactive. In addition, the results for the max response in the test with KB-3-1 and in the test on NIH3T3 were 8.88% and 2.94%, respectively.
On to `NCCCC(O)(P(=O)(O)O)P(=O)(O)O`, for which the result in the test with CRL-7250 [2] was inactive.
Turning to `Cc1ccc(S(=O)(=O)N[C@@H](CCCCN)C(=O)CCl)cc1`, the Potency in the test on ICS was 12.6 µM (active); in the test on P93_24, 10 µM (active); in the test with P94_40, 11.2 µM (active); with PAD it was 12.6 µM (active); in the test on TAB109, 11.2 µM (active). For the same molecule, the Potency result with PC15 and in the test on PC26 was “inactive” each time. Also, the max response in the test with CRL-7250 [1] is 3.77%; with KB-3-1 it was 32.5%. Besides, the molecule was classed as inactive in the test with HaCat and in the test on NIH3T3.
`CCN(CC)CCOC(=O)C1(C2CCCCC2)CCCCC1`: in the test on CRL-7250 [2], the outcome was inactive.
Take `CNC(=O)N1N=C(c2ccc(N)cc2)c2cc3c(cc2CC1C)OCO3` (stereo not drawn): in the test on HEK293, the Potency was 23.1 µM (active). Besides, the max response is -13.3% and -0.52% in the test on HaCat; -39.3% with NIH3T3.
Turning to `CC(C)Nc1cccnc1N1CCN(C(=O)c2cc3cc(NS(C)(=O)=O)ccc3[nH]2)CC1`, the molecule was classed as inactive in the test on CRL-7250 [2].
As to `CC[C@@H](CO)NC(=O)[C@@H]1C=C2c3cccc4[nH]cc(c34)C[C@H]2N(C)C1`, the Potency result with ICS, with JCK, with N140, in the test on P93_24, in the test on P94_40 and with PAD was “inactive” each time. In addition, the Potency entry in the test with PC15, with PC26, in the test on PC49, in the test on SC27B, in the test with TAB109 and in the test on TAB113 was “inactive” throughout. The Potency entry with TAB165 and in the test with W2 was “inactive” each time. Moreover, the max response is -1.45% in the test on CRL-7250 [1], -5.68% with HaCat, 37.2% with KB-3-1 and -3.83% in the test on NIH3T3.
Consider `Oc1cn2c(n1)Nc1ccc(Cl)c(Cl)c1C2`, for which the outcome in the test on CRL-7250 [2] is “inactive [at 17.4 µM]”.
`NCC1(CC(=O)O)CCCCC1`: the Potency entry in the test with ICS, in the test with JCK, with N140, in the test with P93_24, in the test with P94_40 and in the test on PAD was “inactive” each time. Besides, the Potency entry in the test with PC15, in the test on PC26, with PC49, in the test with SC27B, in the test on TAB109 and with TAB113 was “inactive” in each case. The Potency entry with TAB165 and with W2 was “inactive” each time. Besides, the max response is -5.5% and -5.6% in the test on CRL-7250 [1]; -11.6% and 17.1% in the test on KB-3-1; -2.27% and -4.04% in the test with NIH3T3. In addition, the molecule was classed as inactive in the test with HaCat.
Turning to `Cc1cnc(C(=O)NCCc2ccc(S(=O)(=O)NC(=O)NC3CCCCC3)cc2)cn1`, the call in the test on CRL-7250 [2] was inactive.
For `C[C@@H]1[C@@H](CC(C[C@H]2O[C@@H]3O[C@]4(C)CC[C@@H]5[C@H](C)CC[C@@H]([C@H]2C)[C@@]35OO4)C[S+](=O)([O-])c2ccc(COC(=O)N(C)C)cc2)O[C@@H]2O[C@]3(C)CC[C@H]4[C@H](C)CC[C@@H]1[C@@]24OO3` (stereo partly drawn), in the test on KB-3-1, the Potency was 1.32 µM (active).
Turning to `CCCNC(=O)NS(=O)(=O)c1ccc(Cl)cc1`, the molecule was called inactive with CRL-7250 [2].
Same read-out and setting: the entry for `C1N2CN3CN1CN(C2)C3` is “inactive”.
As to `CC(=O)Nc1cc([As](=O)(O)O)ccc1O`, the Potency entry in the test with ICS, in the test on JCK, in the test on N140, with P93_24, in the test on P94_40 and in the test with PAD was “inactive” in each case. Further, the Potency result in the test with PC15, with PC26, in the test on PC49, with SC27B, in the test on TAB109 and in the test with TAB113 was “inactive” in each case. Further, the Potency entry with TAB165 and with W2 was “inactive” in each case. The results for the max response in the test on CRL-7250 [1], in the test with HaCat and in the test with KB-3-1 were -3.67%, -14.2% and 5.7%, respectively. The molecule was classed as inactive with NIH3T3.
